# An excerpt weighted towards active compounds, which were near 1.1% of everything screened.
# RPL19A TOR yeast – modulators of TOR pathway RPL19A-GFP in S. cerevisiae; 330,000 tested, 0.3% active; AID 2025; percent response vs DMSO, % at 10 µM; S. cerevisiae RPL19A-GFP strain, flow cytometry, 3 h; active compounds read low;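 active = percent response vs DMSO below 50%; inconclusive = fewer than 70 events counted for the yeast strain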;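 note: median channel GFP fluorescence of the barcoded RPL19A-GFP strain; lower means less RPL19A-GFP as with rapamycin TOR inhibition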
# CIT2-GFP yeast – alters CIT2-GFP fluorescence in TOR pathway yeast screen | S. cerevisiae CIT2-GFP strain, flow cytometry, 3 h; 100 means same as DMSO wells | GFP response vs DMSO, % at 10 µM | 320,000 tested, 0.065% active | AID 2029;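 active = GFP response relative to DMSO above a set limit, near the screen mean plus 3 SD, cut at about 150% in these data; inconclusive = Fewer than 70 cells measured for a yeast strain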;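 note: ratio of well median GFP fluorescence to mean of DMSO wells on the plate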
# MEP2-GFP yeast – alters MEP2-GFP fluorescence in TOR pathway yeast screen; AID 2016; S. cerevisiae MEP2-GFP strain, flow cytometry GFP, 3 h; 100% = DMSO control level; 330,000 tested, 0.51% active; GFP response vs DMSO, % at 10 µM;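 active = GFP response versus DMSO above a set limit, roughly screen mean plus 3 SD, cut at about 180% in these data; inconclusive = fewer than 70 cells counted for a yeast strain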;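 note: median GFP fluorescence of the barcode-gated MEP2-GFP cells per well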
# AGP1-GFP MLPCN – yeast TOR pathway AGP1-GFP modulation | S. cerevisiae AGP1-GFP multiplex flow cytometry, 3 h; GFP as percent of DMSO wells | GFP response vs DMSO, % at 10 µM | 320,000 tested, 0.02% active | AID 2066;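 active = GFP response relative to DMSO above a set limit, near screen average plus 3 SD, cut at about 150% in these data; inconclusive = fewer than 70 cells counted for the yeast strain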;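 note: median GFP channel fluorescence of the gated AGP1 strain per well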
# LAP4 TOR yeast – alters LAP4-GFP fluorescence in TOR pathway yeast screen | S. cerevisiae LAP4-GFP multiplex, flow cytometry GFP, 3 h; median GFP as percent of DMSO wells | GFP response vs DMSO, % at 10 µM | 320,000 tested, 0.34% active;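 active = GFP response vs DMSO above a set limit, about the screen mean plus 3 SD, cut at about 150% in these data; inconclusive = under 70 cell events counted for the yeast strain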
# VLA-4 inh – inhibition in a human VLA-4 binding assay; VLA-4 expressing cells, ligand binding flow cytometry; inhibition, % (about 7 µM as worked out from the volumes in the protocol); 330,000 tested, 0.2% active; AID 2557; in the data active = inhibition above about 50%
# Target sequence (P13612 whole entry, looked up): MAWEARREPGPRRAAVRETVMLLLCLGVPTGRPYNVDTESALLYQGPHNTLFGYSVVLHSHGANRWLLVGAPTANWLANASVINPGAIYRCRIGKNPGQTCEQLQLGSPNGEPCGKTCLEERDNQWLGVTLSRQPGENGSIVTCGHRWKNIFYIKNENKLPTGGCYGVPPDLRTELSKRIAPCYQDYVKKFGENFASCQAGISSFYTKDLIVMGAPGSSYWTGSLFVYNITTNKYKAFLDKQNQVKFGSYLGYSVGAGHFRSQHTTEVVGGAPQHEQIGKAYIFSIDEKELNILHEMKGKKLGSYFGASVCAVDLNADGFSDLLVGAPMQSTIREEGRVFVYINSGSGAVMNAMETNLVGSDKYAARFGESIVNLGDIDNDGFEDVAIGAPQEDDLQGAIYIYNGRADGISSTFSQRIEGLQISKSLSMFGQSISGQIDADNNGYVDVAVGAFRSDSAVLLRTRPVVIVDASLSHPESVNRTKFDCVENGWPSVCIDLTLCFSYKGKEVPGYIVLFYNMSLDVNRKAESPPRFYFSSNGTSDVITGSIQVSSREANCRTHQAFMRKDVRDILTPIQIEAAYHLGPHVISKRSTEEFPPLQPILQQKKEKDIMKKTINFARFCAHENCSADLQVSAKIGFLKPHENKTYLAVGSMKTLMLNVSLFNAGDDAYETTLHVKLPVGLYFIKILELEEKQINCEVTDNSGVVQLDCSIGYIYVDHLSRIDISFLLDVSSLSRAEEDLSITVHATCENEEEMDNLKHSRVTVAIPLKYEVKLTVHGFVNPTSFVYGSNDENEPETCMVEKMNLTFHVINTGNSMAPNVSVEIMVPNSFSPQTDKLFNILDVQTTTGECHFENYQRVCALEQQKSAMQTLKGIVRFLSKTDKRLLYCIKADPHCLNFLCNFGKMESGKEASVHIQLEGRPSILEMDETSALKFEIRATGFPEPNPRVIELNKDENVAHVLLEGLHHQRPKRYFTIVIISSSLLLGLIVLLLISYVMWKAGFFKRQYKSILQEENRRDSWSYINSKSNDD
# Numbers stand for hits; - = inactive; ? = inconclusive; . = no result shown; [ ] = dose if it differs, or a comment.
SMILES,RPL19A TOR yeast,CIT2-GFP yeast,MEP2-GFP yeast,AGP1-GFP MLPCN,LAP4 TOR yeast,VLA-4 inh
COC(=O)N/N=C/c1cc(C)n(-c2cccc3ccccc23)c1C,44[may fluoresce violet],?,-,-,-,-
Clc1ccc2nc(N3CCNCC3)nc(-c3ccccc3)c2c1,39[may fluoresce violet],?,?,?,?,-
OC(CN1CCOCC1)(c1ccccc1)c1ccccn1 (centres undefined),-,-,-,-,-,-
COc1ccc(OC)c(NC(=O)COC(=O)CN2C(=O)NC3(CCCC3)C2=O)c1,-,-,-,-,-,-
Cc1ccc(CNS(=O)(=O)c2cc(F)ccc2CN2C(=O)c3cccnc3C2=O)o1,-,-,-,-,-,-
Cc1ccc(N2C(=O)c3cccc4c([N+](=O)[O-])ccc(c34)C2=O)c2cccnc12,-,-,-,-,-,-
Cc1ccc(S(=O)(=O)NCCc2ccncc2)cc1,-,?,222.6[may fluoresce violet],-,-,-
Cn1cccc1/C=N/NC(=O)c1cc2ccccc2cc1O,-,-,-,-,-,-
COc1ccccc1CNC(=O)CS(=O)Cc1nc(-c2ccc(OC)c(OC)c2)oc1C (centres undefined),44.3,-,-,-,-,-
CCC(C)NC(=O)Nc1ccc2c(c1)N(C)C(=O)c1ccccc1S2 (centres undefined),-,?,188[may fluoresce violet],?,-,-
COc1ccc(-n2c(SCC#N)nc3c(sc(=S)n3-c3ccccc3)c2=O)c(OC)c1,-,-,-,-,-,-
CCN(c1c(C)n(C)n(-c2ccccc2)c1=O)S(C)(=O)=O,?,-,-,-,-,-
COCCNC(=O)C(c1ccc(C)cc1)N(Cc1ccco1)C(=O)CCC(=O)Nc1ccccn1 (centres undefined),-,?,209.7[may fluoresce violet],-,-,-
O=C(NCc1n[nH]c(=S)n1-c1cccc(C(F)(F)F)c1)c1ccc(S(=O)(=O)N2CCCCC2)cc1,26[may fluoresce violet],?,221[may fluoresce violet],?,-,-
COc1ccc(C)c2sc(N(CCCN(C)C)C(=O)c3ccc(S(=O)(=O)N4CCc5ccccc5C4)cc3)nc12,-,-,-,-,-,-
O=C(C(=O)c1ccc(O)cc1)c1ccccc1,-,-,-,-,-,58
CCCc1cc(NCC2CCCO2)n2c(nc3ccccc32)c1C#N (centres undefined),30[may fluoresce violet],?,537[may fluoresce violet],.,-,-
O=C(CCS(=O)(=O)Cc1ccccc1F)NCCc1ccc(Cl)cc1,-,150.1,517.6,161.9,.,-
O=C(NCC1CCCO1)c1nn2c(C(F)(F)F)cc(-c3cc(Br)cs3)nc2c1Br (centres undefined),43.9[may fluoresce violet],?,231.2[may fluoresce violet],?,-,-
N#Cc1ccncc1S(=O)c1ccc(Cl)cc1 (centres undefined),-,-,-,-,-,-
Cc1ccc(C)c(C(=O)COC(=O)c2cc([N+](=O)[O-])ccc2N2CCOCC2)c1,-,-,-,-,-,-
O=c1oc2ccccc2c2c1C(c1ccc(Cl)cc1)Nc1ccc3ccccc3c1-2 (centres undefined),39[may fluoresce violet],?,-,-,-,-
O=C1CCC(C(=O)Nc2cccc(S(=O)(=O)Nc3ccccc3F)c2)=NN1,-,-,-,-,-,-
O=C(NC(=S)Nc1ccc2nc[nH]c2c1)c1ccccc1,-,167.5[may fluoresce green],-,-,-,-
CC(=O)c1ccc(OCc2cc(C(=O)NC(C)c3cnn(C)c3)no2)cc1 (centres undefined),-,-,-,-,-,-
SMILES,RPL19A TOR yeast,CIT2-GFP yeast,MEP2-GFP yeast,AGP1-GFP MLPCN,LAP4 TOR yeast,VLA-4 inh
NC(=O)c1cc2ccc(O)cc2oc1=NCc1ccccc1,47[may fluoresce violet],?,-,.,-,-
Cc1ccccc1CN(c1ccc(C(N)=O)cc1)S(C)(=O)=O,17[may fluoresce violet],?,310[may fluoresce violet],?,-,-
COc1ccc(S(=O)(=O)NNC(=O)Nc2ccc(F)cc2F)c(OC)c1,-,-,-,-,-,-
O=Cc1c(Sc2ccccc2)nc2ccccn2c1=O,-,?,223.2[may fluoresce violet],?,-,-
Cc1cnccc1CN(C)C(=O)C1CCC(=O)N(Cc2ccccc2F)C1 (centres undefined),32.4[may fluoresce violet],?,-,?,-,-
O=C(Cn1ncc2c3ccccc3n(Cc3ccccc3)c2c1=O)NCCN1CCOCC1,29[may fluoresce violet],?,-,?,-,-
Cc1ccc(CCN2CC(C(=O)NCCCN(C)Cc3ccccc3)CC2=O)cc1 (centres undefined),-,-,188,-,-,-
O=c1c2ccccc2ncn1-c1ccccc1C(F)(F)F,-,-,-,-,-,-
CC(C)C1N(C(N)=S)N=CC1(C)C (centres undefined),49[may fluoresce violet],.,664[may fluoresce violet],.,.,-
Cc1ccccc1-c1nnc(SCC(=O)N(C)C2CCS(=O)(=O)C2)n1C (centres undefined),-,-,-,-,-,-
Cc1ccsc1/C=N/NC(=O)CNC(=O)c1cccc([N+](=O)[O-])c1C,-,-,-,-,-,55.6
Cc1cccn2c(=O)c(/C=C(\C#N)C(=O)NC3CCS(=O)(=O)C3)c(Oc3ccccc3Cl)nc12 (centres undefined),-,?,233.5[may fluoresce violet],?,-,-
CN1CCN(C(=O)c2ccc3c(c2)NC(=O)C(C)(C)O3)CC1,14.7[may fluoresce violet],?,258.6[may fluoresce violet],?,-,-
COCCSc1nc(N)c(NC(=O)c2ccc(OC)cc2)c(=O)[nH]1,-,-,-,-,-,-
O=C(c1ccc(N2CCCC2)c([N+](=O)[O-])c1)N1CCN(CCO)CC1,48[may fluoresce violet],?,189[may fluoresce violet],?,-,-
COc1ccc(C(=O)c2nccc3ccccc23)cc1,-,-,185,-,-,-
O=C1N[C@@H](Cc2ccccc2)C(=O)N2[C@H]3Nc4ccccc4[C@@]3([C@]34C[C@H]5C(=O)N[C@@H](Cc6ccccc6)C(=O)N5[C@H]3Nc3ccccc34)C[C@@H]12,-,-,-,-,-,-
CN1CCc2nc3sc(C(=O)C45CC6CC(CC(C6)C4)C5)c(N)c3cc2C1,-,?,257[may fluoresce violet],-,-,-
Cc1cccc(C(=O)NCC(=O)N2CCCCCCC2)c1,-,-,-,-,-,-
Cc1ccc(SCC(=O)OCC(=O)NC(C)c2ccc(Br)cc2)cc1 (centres undefined),-,-,-,-,-,-
COC(=O)c1ccc(CSc2nc3ccc(Cl)cc3[nH]2)o1,.,-,-,-,-,-
CCCC(NC(=O)CCc1c(C)c2cc3c(-c4ccccc4)coc3cc2oc1=O)C(=O)O (centres undefined),-,?,288.1[may fluoresce violet],?,-,-
COc1ccc(NC(=O)CN(C)C(=O)c2cccc(S(=O)(=O)Nc3ccc(F)cc3)c2)cc1,-,-,-,-,-,-
O=C1c2ccccc2CCC12N=NCC2c1ccccc1 (centres undefined),14[may fluoresce violet],?,246[may fluoresce violet],?,-,-
CCc1ccc(NC(=S)/N=C(\N)Nc2nc(C)c3cc(CC)ccc3n2)cc1,-,-,-,-,-,-
SMILES,RPL19A TOR yeast,CIT2-GFP yeast,MEP2-GFP yeast,AGP1-GFP MLPCN,LAP4 TOR yeast,VLA-4 inh
Cn1ccnc1SCC(=O)Nc1ccc2nc(SCC(=O)NC3CC3)sc2c1,.,?,280.3[may fluoresce violet],?,-,-
O=C(c1ccc(N2CCCCC2)c([N+](=O)[O-])c1)N1CCOCC1,-,-,-,-,-,-
O=[N+]([O-])c1ccc(Cl)c2cccnc12,-,-,-,-,-,-
CC1CN(C(=O)c2cc3cc(F)ccc3[nH]2)CC(C)O1 (centres undefined),-,-,-,-,-,-
CC(=O)c1c(C)[nH]c(C(=O)COC(=O)c2c(C)noc2C)c1C,-,-,-,-,-,-
Cc1ccc(/C=C/C(=O)N2CC(C)CC(C)C2)o1 (centres undefined),.,-,275.2,-,-,-
Cc1cccc(NC(=O)CN2C(=O)NC(C)(c3ccc4c(c3)OCO4)C2=O)c1 (centres undefined),20[may fluoresce violet],?,289[may fluoresce violet],-,-,-

# Screens from PubChem.
